# G9a block: inhibitors of human histone lysine methyltransferase G9a | AID 504332 | Potency, µM (series often up to 102 µM), for inactives: at the top dose activity, negative = inhibition, actives largely listed as inhibitors | 350,000 tested, 8.8% active | Q96KQ7 | G9a H3K9 monomethylation, AlphaScreen, 2 h; further: potency means the concentration at half of the fitted maximal effect; on the % scale 0 is the no-effect control and ±100 the full control effect; nearly all actives have a fitted effect of over 75% in size
#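 Using a bead-based AlphaScreen, monomethylated H3K9 product from 2 h room-temperature reactions (G9a 20 nM, peptide 500 nM, SAM 20 uM) was detected with 0.5 ug/mL rabbit anti-H3K9me1 antibody.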
# HP1b binding inh: inhibitors of HP1-beta chromodomain binding to methylated histone tails; AlphaScreen HP1-beta / biotin-H3K9me3 peptide binding; Potency, µM (doses to about 114 µM), for the others: at the top dose activity change, negative = inhibition, actives largely listed as inhibitors; 390,000 tested, 0.56% active; AID 540317; further: potency means the concentration at half of the fitted maximal effect; nearly all actives have a fitted effect of over 70% in size
#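 HP1-beta protein (50 nM final) preincubated 30 min at room temperature with biotinylated H3(1-18)K9me3 peptide (50 nM) in PBS pH 7.4, 0.01% Tween-20, then compound added for 30 min. AlphaScreen streptavidin donor/nickel chelate acceptor beads (10 ug/mL final), 30 min dark, luminescence read.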
# BAZ2B inh: BAZ2B (human) inhibition | AlphaScreen BAZ2B-H3K14Ac peptide displacement | Potency, µM (doses to about 114 µM), inactives show top-dose activity change, negative = inhibition, hits mostly inhibitors | 360,000 tested, 4.4% active; further: potency means the concentration at half of the fitted maximal effect; on the % scale 0 is the no-effect control and ±100 the full control effect; nearly all actives have a fitted effect of over 60% in size
#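 In this displacement format the biotinylated H3(5-23) peptide acetylated at Lys14 serves as ligand at 50 nM, with BAZ2B at 50 nM in PBS pH 7.4 containing 0.01% Tween-20. Donor and acceptor beads are 10 ug/mL final.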
# JMJD2A Tudor: blocks the human JMJD2A Tudor domain; O75164; AlphaScreen JMJD2A-Tudor / H3K4me3 peptide binding; Potency, µM (series often up to 114 µM), for the others: top-dose activity change, negative = inhibition, actives largely listed as inhibitors; 390,000 tested, 4.4% active; AID 504339; further: potency means the concentration at half of the fitted maximal effect; on the % scale 0 is the no-effect control and ±100 the full control effect; nearly all actives have a fitted effect of over 50% in size
# L3MBTL1 block: inhibitors of human L3MBTL1 | 230,000 tested, 0.66% active | Potency, µM (top dose mostly 57.1 µM), without a hit: at the top dose activity, negative = inhibition, actives largely listed as inhibitors | Q9Y468 | AID 485360 | AlphaScreen L3MBTL1–H3K9me1 peptide binding; further: potency means the concentration at half of the fitted maximal effect; on the % scale 0 is the no-effect control and ±100 the full control effect; nearly all actives have a fitted effect of over 60% in size
#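 L3MBTL1 50 nM + b-AHA-H3(1-15)K9me1 75 nM, 30 min RT; compound added, 30 min RT; streptavidin donor/Ni-chelate acceptor beads 10 ug/mL each final, 30 min RT dark; AlphaScreen read.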
# PI5P4K alpha inh: blocks human PI5P4K alpha kinase activity; PI5P4Kalpha enzyme, ADP-Glo luminescence, 60 min; hits give low values; 330,000 tested, 1.2% active; P48426; max response, %; active means max response of -50% or lower; inconclusive means between -30% and -50%; inactive means -30% or higher; further: value at the top dose of about 77 µM; on the % scale 0 is the no-effect control and ±100 the full control effect
#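 qHTS, 1536-well: enzyme/substrate mix, compound by pin tool, 5 microM ATP final; RT 60 min; ADP-Glo reagents 1 (45 min) then 2 (30 min); luminescence.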
# * = called active by the depositor; ? = inconclusive; . = not tested or not shown; [ ] = remark or other dose. A selection: hits, their analogues and other compounds. The true share with any hit is near 11%. Unless noted, the call rests on the fitted dose curve; in most records, active means well fitted inhibition curve with a large enough effect; inconclusive means small, poorly fitted or top-dose-only effect; inactive means no such curve, though single readings can be large or run the other way.
SMILES,G9a block,HP1b binding inh,BAZ2B inh,JMJD2A Tudor,L3MBTL1 block,PI5P4K alpha inh
Cc1c(N(C)S(=O)(=O)c2cccc(C(=O)NC(C)C)c2)c(=O)n(-c2ccccc2)n1C,32µM*,6%,-2%,-23%,.,5
O=C(COc1ccc(Br)cc1)N1CCN(c2ccc([N+](=O)[O-])c(N3CCCCC3)c2)CC1,35µM*,-9%,-13%,?,?,0
O=Cc1ccc(N2Cc3ccccc3C2)cc1,.,29%,-5%,-13%,-6%,-1
C[n+]1ccccc1/C=N\O,30%[21.5 µM],.,.,.,.,.
COC(=O)CN(C(=S)Nc1ccccc1)C1CC(=O)N(c2ccc(OC)cc2)C1=O (stereo not given),-2%[12.7 µM],8%,-6%,-24%,-3%,14
Cc1c(C(=O)c2ccccc2)c2ccccn2c1CCc1ccccn1,40µM*,18%,71µM*,-35%,?,0
CCc1cccc(OCCCCN(CC)CC)c1,-9%[12.7 µM],-38%,?,3.5µM*,.,8
CCOc1cccc(C(=O)NC(=S)Nc2ccc(N3CCCC3)cc2)c1,?,14µM*,8.9µM*,?,-28%,0
CN1CCc2c(sc3c2C(=O)NC(c2ccc(OC(=O)c4ccc(C(C)(C)C)cc4)cc2)N3)C1 (stereo not given),7.9µM*,5%,-34%,-17%,.,.
O=C(OCC#CCSc1nnc(-c2cccc3ccccc23)o1)C1CCCC1,.,.,.,150%,.,.
COc1ccccc1-c1sc2cc3c(cc2c1C#CC1(O)CCCCC1)OCO3,4%[0.501 µM],62%,79µM*,-25%,1%,20
O=C(O)C(c1ccccc1)N1C(=O)/C(=C\c2ccc(-c3ccc(Br)cc3)o2)SC1=S (stereo not given),40µM*,?,20µM*,20µM*,.,?
COc1cc(-c2c(C#N)c(N)nc3c2CCCC3)ccc1O,-33%,-7%,-12%,-29%[11.4 µM],-2%,?
CC1CCCCN1Cc1c(O)ccc2c(=O)c(-c3ccc(Cl)cc3)c(C(F)(F)F)oc12 (stereo not given),-27%[59 µM],27%,1%,-16%,.,.
c1ccc(C2=NC(c3ccccc3)CC2)cc1 (stereo not given),.,.,.,.,.,-2
CCCN1CNc2c(c(=O)[nH]c(=S)n2CCc2cccs2)C1,.,29%,.,-5%,.,.
CCc1ccc(NC(=O)C(=O)NCCc2csc(-c3cccc(F)c3)n2)cc1,1%[59 µM],27%[57 µM],-3%,-9%,.,.
CCCN1CNc2c(c(=O)[nH]c(=S)n2CCc2ccccn2)C1,.,18%,.,-3%,.,.
COc1cccc(C(=O)C[n+]2ccccc2/C=N/O)c1,50µM*,43%,-25%,-2%,-1%,3
N#Cc1c(Cl)c(Cl)c2nnc(-c3ccc(Br)cc3)n2c1Cl,13µM*,.,56µM*,.,-1%,.
CC(NCc1ccc2c(c1)OCO2)C(=O)N1CCc2ccccc21 (stereo not given),3%,8%,0%,-26%,5%,8
Cc1cc(C(F)F)n2nc(C(=O)Nc3sc4c(c3C#N)CCC4)nc2n1,50µM*,?,?,-22%,-4%,-5
CCOc1ccc(NC(=O)C2(c3cccs3)CCOCC2)cc1,10%[59 µM],-8%,-6%,-4%,.,.
COc1cccc(NC(=O)CSc2nc(-c3ccccc3Cl)nc3c2Cc2c(CO)cnc(C)c2O3)c1,-5%[59 µM],35%,-2%,5%,.,.
CCN(CC)S(=O)(=O)c1cc(-c2nnc(Nc3ccc(OC)c(C(N)=O)c3)c3ccccc23)ccc1C,-4%[59 µM],17%,-15%,-22%,.,.
SMILES,G9a block,HP1b binding inh,BAZ2B inh,JMJD2A Tudor,L3MBTL1 block,PI5P4K alpha inh
CCCn1c(C(=O)OC)cc2c1ccn2-c1ccc(F)cc1,71µM*,-10%,?,?,-25%,.
CCOc1ccc(NC(=S)N(CCc2c(C)[nH]c3ccc(C)cc23)Cc2cccnc2)cc1,?,-15%,?,?,-7%,1
Fc1ccc(-n2ncc3c(N4CCN(c5ccccc5F)CC4)ncnc32)cc1,18%[59 µM],26%,9%,-17%,.,.
CCOc1ccc2c(c1)sc1nc(=O)n(-c3ccc(Cl)c(Cl)c3)c(=O)n12,7%[59 µM],39%,-1%,5%,.,.
Cc1coc(C)c1C(=O)CC1(O)C(=O)N(Cc2ccccc2)c2ccccc21 (stereo not given),-39%[59 µM],?,?,89µM*,.,-11
COc1ccc(N2CCN(C(=O)Cc3coc4cc(C)ccc34)CC2)cc1,45µM*,-12%,40µM*,-30%[57.1 µM],.,3
COc1cccc(C2Nc3ccccc3NC3=C2C(=O)CC(C)(C)C3)c1 (stereo not given),20%,30%,5%,-4%,2%,3
COc1ccc(N2CCN(c3nc(-c4cccs4)nc4ccccc34)CC2)cc1,20µM*,?,?,?,.,0
O=C(NCCCN1CCN(c2ccc(F)cc2)CC1)c1cc2c(Cl)nc3ccccc3c2s1,-3%[59 µM],24%,-16%,-12%,.,.
CCCCc1ccc(NC(=O)CSc2nc(=O)[nH]c3c2CCCC3)cc1,-15%[59 µM],36%,-4%,-10%,.,.
CS(=O)(=O)N(Cc1ccc(Cl)cc1)c1ccc(C(=O)N2CCN(c3ccccc3)CC2)cc1,7.9µM*,-5%,?,89µM*,.,-5
CCC(=O)Oc1c(Sc2ccc(Cl)cc2)c(C)nn1C(C)(C)C,48%[59 µM],82%,100%,65%,.,.
Cc1ccc(C)c(C(=O)c2c(C)nc3sccn23)c1,8%[59 µM],24%,22%,-5%,3%,2
COc1ccc2[nH]c(C)c(C(=O)CN3CCc4cc(OC)c(OC)cc4C3)c2c1,50µM*,12%,4%,-30%,-2%,1
O=C(CSc1nnc(SCc2ccccc2)s1)NNC(=S)Nc1ccccc1,2.2µM*,-38%,-22%,-23%,-12%,-13

# Compound activity from PubChem.
